Laboratory results published in ChEMBL document CHEMBL1157539, “Thousands of chemical starting points for antimalarial lead identification” (Nature, 2010).

Tests used:
Assay type in all cases: functional
Plasmodium falciparum [1] = test: GSK_TCMDC: Inhibition of Plasmodium falciparum 3D7 in whole red blood cells, using parasite LDH activity as an index of growth. Test compounds present at 2uM
Plasmodium falciparum [2] = test: GSK_TCMDC: Inhibition of Plasmodium falciparum Dd2 in whole red blood cells, using parasite LDH activity as an index of growth. Test compounds present at 2uM
HepG2 = test: GSK_TCMDC: Percent inhibition of human HepG2 cell line. Test compounds present at 10uM.

Structure (SMILES) | Inhibition (Plasmodium falciparum [1]) [%] | Inhibition (Plasmodium falciparum [2]) [%] | Inhibition (HepG2) [%]
Cc1ccc(C2CCN(CCCCNC(=O)c3ccc(NC(=O)c4ccc(Cl)cc4)cc3)CC2)c(OCC(F)(F)F)c1 | 99 | 84 | 32
CN(C)c1cc(NC(=O)Nc2ccccc2)c2ccccc2n1 | 100 | 98 | 11
COc1ccccc1CN1CCC(CNC(=O)c2cc(-c3ccc(N(C)C)cc3)cs2)C1.O=C(O)C(F)(F)F (centres undefined) | 82 | 16 | 17
O=C(O)C(F)(F)F.c1ccc2[nH]c(-c3ccc(-c4ccc(CN5CCCCC5)cc4)cc3)nc2c1 | 99 | 100 | 27
CC1CCc2sc(-c3nnc(SC(C)C(=O)N4CCCC4)o3)cc2C1 (centres undefined) | 93 | 94 | 1
CNC(=O)Cc1ccc(C(=O)Nc2cccc(-c3csc(-c4nc5ccccc5[nH]4)c3)c2)cc1 | 95 | 69 | 36
Cc1ccc(-n2c(Sc3ncnc4sccc34)nnc2N2CCCC2)cc1 | 99 | 100 | 0
O=C(Nc1cccc(C(F)(F)F)c1)c1ccc(S(=O)(=O)NCC2CCCN2CC2CCCCC2)cc1.O=C(O)C(F)(F)F (centres undefined) | 98 | 3 | 14
CC(=O)Nc1cccc(Nc2c3ccccc3nc3ccccc23)c1 | 82 |  | 31
CC1(C)C(=O)N=C2C1=C(O)C(=O)c1ccccc12 | 93 |  | 0
Cn1nccc1C(=O)NCCNCc1cccc(-c2ccc(-c3nc4ccccc4[nH]3)cc2)c1.O=C(O)C(F)(F)F | 100 | 98 | 19
CCOC(=O)C1=C(C)NC(C)=C(C(=O)OCC)C1(C(=O)OCc1ccccc1)c1cccc(C(F)(F)F)c1 | 88 | 60 | 0
O=CO.c1ccc(CCNc2ccnc(Nc3ccc4cn[nH]c4c3)n2)cc1 | 100 | 100 | 54
COC(=O)c1ccc2c(-c3nc4ccc(OC)cc4[nH]3)c[nH]c2c1 | 95 | 31 | 0
CCCCNCc1ccc(-c2nc(CN(CCCn3ccnc3)C(=O)C3COc4ccccc4O3)cs2)cc1.O=C(O)C(F)(F)F (centres undefined) | 93 | 8 | 6
COc1ccc2nccc([C@@H](O)CN3CCC(NCc4cc5oc(=O)n(C)c5cc4F)CC3)c2c1.O=C(O)C(=O)O | 99 | 72 | 0
COc1cccc(CCc2cccc(CNC(C)=O)c2)c1 | 88 | 0 | 2
Cc1ccccc1Oc1ccc(Nc2ccnc(Nc3cccc(C(N)=O)c3)n2)cc1C(F)(F)F.Cl | 81 |  | 9
COc1cc(OC)cc(C(=O)Nc2nc(-c3ccc(NC(=O)c4ccccc4)cc3)cs2)c1 | 88 |  | 16

Structure (SMILES) | Inhibition (Plasmodium falciparum [1]) [%] | Inhibition (Plasmodium falciparum [2]) [%] | Inhibition (HepG2) [%]
COc1ccc(CCN2CC[C@H](CNc3nc(-c4ccccc4)nc4ccccc34)C2)cc1S(N)(=O)=O.O=C(O)C(F)(F)F | 85 |  | 54
CCc1cc(-c2n[nH]c(C(F)(F)F)c2-c2ccccc2)c(O)cc1OC | 84 |  | 9
Cc1csc2nc(C(C)c3ccc(NC(=O)c4cccs4)cc3)oc(=O)c12 (centres undefined) | 90 |  | 0
Brc1ccsc1-c1nc(NC2CCN(Cc3ccccc3)CC2)no1 | 80 |  | 0
O=CO.c1ccc2c3c([nH]c2c1)C(c1ccc2c(c1)CCO2)N(c1ncnc(N2CCN(CCCN4CCOCC4)CC2)n1)CC3 (centres undefined) | 80 |  | 37
O=C(NCCCCN1CCC(c2ccc3c(c2OCCOCCO)CCCC3)CC1)c1ccc(-c2ccc(C(F)(F)F)cc2)cc1 | 97 |  | 44
N=C(N)c1nc2ccccc2s1 | 87 |  | 1
Nc1nc(O)c2cc(CNc3ccc(C(=O)N[C@@H](CCC(=O)O)C(=O)O)cc3)ccc2n1 | 96 |  | 2
CCN(CC)CCCC(C)Nc1ccnc2cc(Cl)ccc12.O=P(O)(O)O.O=P(O)(O)O (centres undefined) [CHLOROQUINE PHOSPHATE] |  | 96 | 12
CN(C)Cc1cccc(-c2ccc(NC(=O)c3ccc4c(=O)n(Cc5cnn(C)c5)cnc4c3)cc2)c1 | 80 |  | 12
Cc1nc(Cl)c2c(-c3ccccc3)csc2n1 | 84 |  | 0
CC(Sc1nnc(-c2ccccc2Br)[nH]1)C(=O)Nc1ccc(F)cc1 (centres undefined) | 90 |  | 0
Cc1cc(OCCCN2CCCC2)ccc1NC(=O)COc1ccc(Cl)cc1C(=O)c1cc(C#N)cc(C(F)(F)F)c1 | 85 |  | 18
C=CC(C)C1OC(=O)c2cc(OC)cc(OC)c21 (centres undefined) | 100 |  | 100
Cc1nn(-c2ccccc2)nc1C(=O)N(Cc1ccc(-c2ccc(CNCCc3ccc(S(C)(=O)=O)cc3)cn2)cc1)C1CC1.O=C(O)C(F)(F)F | 84 |  | 9
c1ccc2sc(-c3csc(Nc4ccncc4)n3)nc2c1 | 86 |  | 0
CC(C)CNC(=O)c1ccc(-c2cccc(CN3CCC(N4CCCC4)CC3)c2)nc1.O=C(O)C(F)(F)F | 81 |  | 4
O=c1ccc2ccc(O)c(O)c2o1 [DAPHNETIN] | 85 |  | 4
O=C(O)C(F)(F)F.O=C(O)CCc1ccc(-c2c[nH]c3ncc(-c4ccc5ncccc5c4)cc23)cc1 | 88 |  | 30

Structure (SMILES) | Inhibition (Plasmodium falciparum [1]) [%] | Inhibition (Plasmodium falciparum [2]) [%] | Inhibition (HepG2) [%]
CCCN1CCN(CCNc2c3ccccc3nc3ccccc23)CC1 | 88 |  | 13
Br.Oc1ccc(CCNCCCCCNCCCc2ccc(Cl)cc2)cc1O | 91 |  | 22
CC(C)(C)c1cc(Cl)cc(C(=O)Nc2cc([N+](=O)[O-])ccc2Cl)c1O | 91 |  | 79
CC(CC1CCCCC1)NCc1ccccc1OCCC(=O)N1CCCC1C(N)=O (centres undefined) | 97 |  | 5
O=C(c1ccccc1)N1CCC[C@](CCCN2CCN(c3ccccc3O)CC2)(c2ccc(Cl)c(Cl)c2)C1 | 80 |  | 16
O=C(Nc1ccc(C(F)(F)F)cc1)c1cc(Cl)cc2nc(C(F)(F)F)[nH]c12 | 100 |  | 86
CCCCNC(=O)C1CCCN(C(=O)c2ccc(O)c(-c3ccc(Cl)c(Cl)c3)c2)C1 (centres undefined) | 83 |  | 3
Cl.O=C(NCCCCN1CCC(c2ccc3c(c2OCCCO)CCCC3)CC1)c1ccc(-c2ccc(C(F)(F)F)cc2)c(CO)c1 | 95 |  | 66
COc1cc(CCNCC(O)c2ccc([N+](=O)[O-])c(OCc3ccccc3)c2)cc(OC)c1OC.Cl (centres undefined) | 98 |  | 11
Cc1ccc(Nc2c3ccccc3nc3ccc(C)cc23)cc1 | 88 |  | 26
CN(C)c1ccc(NC(=O)Nc2ccnc3ccccc23)cc1Br.Cl | 98 |  | 21
C[C@H]1CN(Cc2ccc(-c3cccc(CNC(=O)c4cccc(C(=O)c5ccc(Cl)c(Cl)c5)c4)c3)s2)CCN1.O=C(O)C(F)(F)F | 99 |  | 3
CC(C)CN1C(=O)C(c2ccc(F)c(F)c2)=C(O)C1c1ccccc1 (centres undefined) | 94 |  | 0
CC(C)Cc1csc(NC(=O)C=Cc2ccco2)c1C(=O)O | 82 |  | 4
Cc1ccc(-n2c(C)cc(C(=O)CN3C(=O)NC(Cc4ccccc4)C3=O)c2C)cc1 (centres undefined) | 82 |  | 0
O=C(Nc1nccs1)c1sc2ccccc2c1O | 96 |  | 0
O=C(CN1C(=O)CC1S(=O)(=O)Cc1ccco1)NCCCCCCc1ccc(F)cc1 (centres undefined) | 95 |  | 0
COc1ccc(NS(=O)(=O)c2ccc(Oc3nc(C)nc4sc5c(c34)CCCC5)cc2)cc1 | 96 |  | 5
Cc1ccc(-c2cnc3[nH]cc(-c4ccc(C(=O)O)c(C)c4)c3c2)cc1C.O=C(O)C(F)(F)F | 96 |  | 37
